Experimental findings from PubChem BioAssay AID2012 (Sanford-Burnham Center for Chemical Genomics, 2009) are described below.

Among all 290,000 compounds or so, about 2,700 (0.93%) were called active. The rule behind the calls is not given here. This excerpt belongs to a sample that is enriched for actives.

This assay addresses Eukaryotic translation initiation factor 4H (Homo sapiens) (UniProt Q15056). In words: human eIF4H binding inhibitors, primary screen, translation initiation inhibitor project, biochemical, uHTS, fluorescence polarization (AID 2012).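 Note: calls also rest on retests at 20 µM and on dose response follow-up.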 The following applies: eIF4H fluorescence polarization binding assay, stronger effect = higher value.

As to `CC(/C=N/NC(=O)c1cc(-c2ccc3ccccc3c2)n[nH]1)=C\c1ccco1`, the inhibition (at 35 µM) is 66.1% (inactive) and the inhibition (confirmation average, at 20 µM) was found to be -19.6%.
As for `CCOC(=O)C1=C(C)NC(=S)NC1c1cccs1` (centres undefined), the inhibition (at 35 µM) is -5% (inactive).
Turning to `O=C(CSc1ncccn1)N1CCCC1`, the inhibition (at 35 µM) was -5.6% (inactive).
On the same count and under the same terms, under `CN(C(=O)COC(=O)c1cc(-c2ccco2)nc2ccccc12)C1CCS(=O)(=O)C1` (centres undefined) stands 87.9% (active).
`COC(=O)c1ccc(COc2ccc(/C=C/C(=O)c3ccc(OC)c(CSCC(=O)O)c3)cc2OC)cc1`: the inhibition reads like this: (at 35 µM) 81% (active); (confirmation average, at 20 µM) 68.7%.
For `CCCOc1ccc(/C=N/NC(=O)C2CC2)c(OCCC)c1`, the inhibition (at 35 µM) is -12.1% (inactive).
Still for that read-out and setting: under `Cc1ccc(CNC(=O)CCN2C(=O)[C@@H]3Cc4ccccc4CN3C2=O)cc1` stands -3.4% (inactive).
The same measure, in the same setting: under `CN(CCOc1ccccc1)C(=O)c1cc(COc2c(F)cccc2F)on1` stands -0.6% (inactive).
For the molecule `Oc1ccc(N=Cc2sc3ccccc3c2Cl)cc1`, the inhibition was 105% (active) (at 35 µM) and 73.8% (confirmation average, at 20 µM).
In the case of `COc1ccc(S(=O)(=O)Nc2ccccc2C(=O)N2CCCC2)cc1C`, the inhibition (at 35 µM) is -2.4% (inactive).
As to `Cc1ccc(NC(=O)CCC(=O)c2ccc(Br)cc2)cc1`, the inhibition (at 35 µM) was -5% (inactive).
Turning to `COc1ccc(COC(=O)c2ccc(Cl)c(S(=O)(=O)N3CCOCC3)c2)cc1F`, under “at 35 µM”, the inhibition is 1.3% (inactive).
Same read-out and setting: under `CN(C(=O)COC(=O)c1nc(Cl)ccc1Cl)C1CCS(=O)(=O)C1` (centres undefined) stands 10.5% (inactive); under `COc1cc(/C=N/NC(=O)c2cc(C)n(-c3ccc(F)cc3)c2C)cc(OC)c1O`, 0.7% (inactive).
The same measure, in the same setting: as for `c1ccc(CSc2nnc(-c3ccco3)c(-c3ccco3)n2)cc1`, the figure is 94.6% (active); as for `CNC(=O)c1sc(Nc2ccc(OCc3ccccc3)cc2)nc1C`, 8% (inactive); as for `CCc1nnc(NC(=O)Cc2cccs2)s1`, 19.2% (inactive).
On the same count and under the same terms, under `COc1ccc(O)c(C(=O)c2cnc3c(c2)c(-c2ccc(F)cc2)c(C#N)c(=O)n3C)c1` stands -3.7% (inactive); under `CCOc1ccccc1/C=c1\sc2nc(-c3ccco3)nn2c1=O`, 81.8% (active).
As to `Brc1ccc(CSc2ccc(-c3ccco3)nn2)cc1`, the inhibition is, setting by setting: (at 35 µM) 61% (inactive); (confirmation average, at 20 µM) -1.3%.
`COc1ccc(Nc2cc(Cl)ccc2C(=O)O)cn1`: the inhibition was 96.9% (active) (at 35 µM) and 74% (confirmation average, at 20 µM).
Turning to `Cc1ccc(C(C[N+](=O)[O-])c2c(C)cc3ccccn23)cc1` (centres undefined), the inhibition was 54.1% (active) (at 35 µM) and 84.9% (confirmation average, at 20 µM).
Take `Cc1ccc(N=C2NC(=O)/C(=C/C=C/c3ccco3)S2)cc1C`: the inhibition was 75.9% (active) (at 35 µM) and 90.3% (confirmation average, at 20 µM).
As for `Fc1ccccc1N=C1Nc2cccc3cccc1c23`, the inhibition (at 35 µM) was -3.8% (inactive).
`O=[N+]([O-])c1ccc(NC(=S)N2CCN(c3ccccn3)CC2)cc1`: under “at 35 µM”, the inhibition is -4.4% (inactive).
`O=C(CNC(=O)c1ccc(Br)o1)NCC1CCCO1` (centres undefined): the inhibition (at 35 µM) was -11.8% (inactive).
For the molecule `COc1cccc(CNS(=O)(=O)c2csc(C(N)=O)c2)c1`, the inhibition (at 35 µM) is 5.7% (inactive).
Consider `CN1CCCC(OC(=O)COc2ccc(Br)cc2)C1` (centres undefined), for which the inhibition was 99.9% (active) (at 35 µM) and 84.2% (confirmation average, at 20 µM).
Take `COc1ccc2[nH]c(=O)c(-c3noc(-c4ccc(F)cc4)n3)cc2c1`: the inhibition (at 35 µM) is 3.8% (inactive).
Regarding `O=C(NCc1ccco1)/C(=C/c1ccco1)NC(=O)c1ccccc1`, for the setting “at 35 µM”, the inhibition was 3.9% (inactive).
`FC(F)(F)C1CCCN(c2nsc3ccccc23)C1` (centres undefined): the inhibition (at 35 µM) is -3.8% (inactive).
Turning to `COc1ccc(CC(NC(C)=O)C(=O)NC2CCN(C(=O)c3ccc(Cl)cc3)CC2)cc1` (centres undefined), the inhibition (at 35 µM) is -0.5% (inactive).
On the same count and under the same terms, as for `Cn1cccc1/C=C1\SC(=O)N(CC(=O)Nc2ccc(F)cc2)C1=O`, the figure is 1.6% (inactive); as for `CN1CCN(C(=O)c2ccc(NS(=O)(=O)c3ccccc3)cc2)CC1`, -6.4% (inactive).
Same read-out and setting: under `Cc1ccc(NC(=O)c2ccc(Oc3ncccn3)cc2)cc1` stands 0.1% (inactive); under `CCc1c(C)nc2cc(-c3cccs3)[nH]n2c1=O`, 4.5% (inactive).
Consider `O=C(COC(=O)c1cnc(Cl)c(Cl)c1)NCc1ccco1`, for which the inhibition (at 35 µM) is -1.2% (inactive).
The same measure, in the same setting: as for `COc1ccc(C(C)NC(=S)NC2CCCCC2)cc1OC` (centres undefined), the figure is -7.9% (inactive).
On the same count and under the same terms, under `O=C(CCN1C(=O)[C@@H]2Cc3ccccc3CN2C1=O)NCCc1ccccc1` stands 80.7% (active); under `CN(CC1CCCN(CCc2cccc(C(F)(F)F)c2)C1)C(=O)c1ccc2nc[nH]c2c1` (centres undefined), -2% (inactive); under `Cc1nc2ccccc2c(=O)n1Cc1ccc([N+](=O)[O-])cc1`, -6.2% (inactive).
On the same count and under the same terms, under `COc1cccc(/C=N/NC(=O)CNC(=O)c2ccc(S(=O)(=O)N3CCOCC3)cc2)c1OC` stands 7.4% (inactive); under `O=c1nc2s/c(=C\c3ccco3)c(=O)n2nc1Cc1ccccc1`, 96.4% (active); under `COc1ccc(NS(=O)(=O)c2ccc(N3CCOCC3)c(NC(=O)c3ccccc3Br)c2)cc1`, -4.7% (inactive).
`CCN(CC(=O)NCc1cccs1)C(=O)c1cccc(S(=O)(=O)Nc2ccccc2OC)c1`: the inhibition is 35.7% (active) (at 35 µM) and 53.9% (confirmation average, at 20 µM).
In the case of `COc1ccccc1C(=O)N(Cc1ccc(C)o1)C1CCS(=O)(=O)C1` (centres undefined), the inhibition (at 35 µM) was -6.1% (inactive).
As to `Cc1cccc(-c2nc3ccc(C(=O)NCCN4CCN(C)CC4)cc3nc2-c2cccc(C)c2)c1`, the inhibition (at 35 µM) is -1.5% (inactive).
Take `Cc1cccc(OCC(=O)NCCCNC(=O)c2ccccn2)c1`: the inhibition (at 35 µM) was -28.2% (inactive).
On the same count and under the same terms, under `COc1ccc(N(CC(=O)Nc2cc(OC)ccc2OC)S(=O)(=O)c2c(C)noc2C)cc1` stands -10.2% (inactive); under `O=C(O)Cn1c(Cc2ccccc2)nc2ccccc21`, -6.9% (inactive).
On the same count and under the same terms, under `O=C(/C=C/c1ccco1)Nc1cccc(-c2nc3ccccc3[nH]2)c1` stands -7.2% (inactive).
Still for that read-out and setting: under `COc1ccc(S(=O)(=O)Nc2ccc(F)cc2)c(C)c1C` stands 7.4% (inactive).
Consider `Cc1ccc(C)c(C(C)NC(=O)C2CCCO2)c1` (centres undefined), for which the inhibition (at 35 µM) is 92.8% (active).
As for `CCC(C)(C)NC(=O)C(c1ccc(O)cc1)N(Cc1ccco1)C(=O)CCC(=O)Nc1ccccn1` (centres undefined), the inhibition (at 35 µM) is -7% (inactive).
`Cc1c(C(C)(C)O)[nH]c2ccc(C#N)cc12`: for the setting “at 35 µM”, the inhibition was 2.9% (inactive).
Same read-out and setting: as for `COc1ccccc1N1CC(C(=O)Nc2nnc(SCC(=O)NCC3CCCO3)s2)CC1=O` (centres undefined), the figure is -4% (inactive); as for `Cc1ccccc1CN1CCNC(=O)C1CC(=O)NCCC1=CCCCC1` (centres undefined), 5.3% (inactive).
Still for that read-out and setting: under `CC(C)NC(=O)C(=O)N/N=C/c1ccco1` stands -8.2% (inactive).
`C=CCNc1nnc(SCC(=O)N2CCCCC2)c2ccccc12`: the inhibition (at 35 µM) was 85.7% (active) and the inhibition (confirmation average, at 20 µM) worked out at 54.5%.
Take `CN1CCN(C(=O)c2ccccc2NC(=O)COc2ccccc2Cl)CC1`: under “at 35 µM”, the inhibition is -9.2% (inactive).
Still for that read-out and setting: as for `Cc1cc(=O)oc(C)c1C(=O)NCc1ccc(F)cc1`, the figure is 0.5% (inactive); as for `CCC(C)[C@H](NC(=O)N1CCn2c1nc1ccccc12)C(=O)NCc1ccc(OC)cc1` (some centres undefined), -4.4% (inactive); as for `Cc1cc(C)nc(S/C=C/C(=O)c2ccccc2)n1`, -7.4% (inactive).
`CN(C(=O)CN1C(=O)CCSc2ccc(S(=O)(=O)N3CCCC3)cc21)c1ccccc1`: the inhibition (at 35 µM) is -3.2% (inactive).
On the same count and under the same terms, under `CCN(CC)S(=O)(=O)c1ccc(-c2cn3ccc(C)cc3n2)cc1` stands 1.1% (inactive); under `COc1ccc(Cl)cc1NC(=O)CCN1CCOCC1`, -3.3% (inactive).
On the same count and under the same terms, as for `COc1ccccc1NC(=O)CSc1nnc(C)n1CC1CCCO1` (centres undefined), the figure is -1.3% (inactive).
Regarding `O=[N+]([O-])c1ccccc1/C=N/n1c(COc2ccccc2)n[nH]c1=S`, the inhibition (at 35 µM) was -1.1% (inactive).
For `O=C(NCc1ccccn1)c1cc(-c2ccccc2Cl)on1`, the inhibition (at 35 µM) was -3.2% (inactive).
On the same count and under the same terms, under `O=S(=O)(c1ccc(Cl)cc1)c1nc(-c2ccccc2F)oc1NCCN1CCOCC1` stands -7.4% (inactive); under `COc1ccc(Br)cc1/C=N/NC(=O)c1cccc(S(=O)(=O)N2CCOCC2)c1`, -3.8% (inactive).
As for `COc1ccccc1-n1c(-c2cc(-c3ccco3)[nH]n2)n[nH]c1=S`, the inhibition was 58% (active) (at 35 µM) and 74% (confirmation average, at 20 µM).
Take `Cn1cccc1/C=N/NC(=O)c1ccc(OC(F)(F)C(F)F)cc1`: the inhibition (at 35 µM) was 9.7% (active) and the inhibition (confirmation average, at 20 µM) worked out at 56.1%.
Consider `CC(Oc1cc2oc(=O)c3c(c2cc1Cl)CCCC3)C(=O)NCc1ccncc1` (centres undefined), for which, for the setting “at 35 µM”, the inhibition was -3.9% (inactive).
With `Cc1ccc2[nH]c(=O)c(CN(C)S(=O)(=O)c3cccc4nonc34)cc2c1`, the inhibition (at 35 µM) was -5.4% (inactive).
Still for that read-out and setting: as for `CCOC(=O)N1CCN(C(=O)COc2ccc(Br)cc2)CC1`, the figure is 5.2% (inactive); as for `Cc1ccc(CNC(=O)CCS(=O)(=O)c2ccc3c(c2)CC(C)N3C(=O)C2CC2)o1` (centres undefined), -4.8% (inactive).
Turning to `CN1/C(=c2/s/c(=C3/C(=O)N(c4ccccc4)NC3=Nc3ccccc3)n(C)c2=O)C(C)(C)c2ccccc21`, the inhibition (at 35 µM) was 75.5% (active).
The same measure, in the same setting: as for `COc1ccc(CSc2nnnn2-c2ccc(O)cc2)cc1F`, the figure is -12% (inactive); as for `CCc1ccc(-c2nc(SCC(=O)NC3CCCC3)n[nH]2)cc1`, 45.6% (inactive).
On the same count and under the same terms, as for `Cc1ccc(OCCCCc2c(C)n[nH]c2C)cc1`, the figure is -10.3% (inactive); as for `Cc1ccc(N2C(=O)C3C4C=CC(CC4)C3C2=O)cc1Br` (centres undefined), -2.9% (inactive); as for `CS(=O)(=O)N1CCc2nc(-c3ccccc3)sc2C1`, -3.4% (inactive).
Consider `COc1ccc(CN2CC(C(=O)NCCc3ccc(Cl)cc3)CC2=O)cc1` (centres undefined), for which the inhibition (at 35 µM) is -12.2% (inactive).
With `COc1ccc(C2NC(=O)c3ccccc3N2)cc1` (centres undefined), the inhibition (at 35 µM) was 7.1% (inactive).
On the same count and under the same terms, as for `O=C(Nc1nonc1-c1ccc(Cl)cc1)c1ccco1`, the figure is -12.8% (inactive); as for `CC1CSc2nnc(CCc3ccccc3)n21` (centres undefined), -1.5% (inactive).
Turning to `O=C(CCC(=O)n1ncc2ccccc21)NCc1ccccc1Cl`, the inhibition (at 35 µM) is -5.2% (inactive).
For `CN(C)S(=O)(=O)N1CCC(Oc2cccc(C(=O)NCCCC3CCCC3)c2)CC1`, the inhibition (at 35 µM) is -18.3% (inactive).
As for `Cc1ccnc2nc(C(=O)Nc3nnc(-c4ccccc4)o3)nn12`, the inhibition (at 35 µM) was 79.8% (active) and the inhibition (confirmation average, at 20 µM) was 77.1%.
As for `O=C(CCN1C(=O)[C@@H]2Cc3ccccc3CN2C1=O)NCc1ccccc1`, for the setting “at 35 µM”, the inhibition is -0.5% (inactive).
As for `O=C1OCC2=C1C(c1ccccc1)CC(=O)N2c1cccc(F)c1` (centres undefined), the inhibition is 4.2% (active) (at 35 µM) and 96.6% (confirmation average, at 20 µM).
As for `COCCCn1c2nc3ccccc3nc2c2c(=O)n(Cc3ccc(Cl)cc3)c(C)nc21`, the inhibition (at 35 µM) was -0.3% (inactive).
For `COc1cc([C@H](Cc2ccccc2)NC(C)=O)oc(=O)c1`, where the note is “at 35 µM”, the inhibition is 100% (active).
The same measure, in the same setting: under `CC(CC(=O)N1CCN(S(=O)(=O)c2ccccc2)CC1)n1cncn1` (centres undefined) stands -2.7% (inactive).
